Data: the supplement of paper PMC11732987, “Enantioselective OTUD7B fragment discovery through chemoproteomics screening and high-throughput optimisation” (Communications Chemistry, 2025)

Assays:
Assay in all cases: log2 ratio of Biotin-Ahx-Ub-VS probe labelling (fragment/DMSO); higher = less target engagement (more negative = stronger competition), active = hit call of the paper (q ≤ 0.05, log2 ratio ≤ -1)
Settings in all cases: compound concentration: 200 uM; treatment time: 3 h
USP34 = USP34 (UniProt Q70CQ2)
Sequence of USP34 (Q70CQ2 whole entry, the tested form may be a part): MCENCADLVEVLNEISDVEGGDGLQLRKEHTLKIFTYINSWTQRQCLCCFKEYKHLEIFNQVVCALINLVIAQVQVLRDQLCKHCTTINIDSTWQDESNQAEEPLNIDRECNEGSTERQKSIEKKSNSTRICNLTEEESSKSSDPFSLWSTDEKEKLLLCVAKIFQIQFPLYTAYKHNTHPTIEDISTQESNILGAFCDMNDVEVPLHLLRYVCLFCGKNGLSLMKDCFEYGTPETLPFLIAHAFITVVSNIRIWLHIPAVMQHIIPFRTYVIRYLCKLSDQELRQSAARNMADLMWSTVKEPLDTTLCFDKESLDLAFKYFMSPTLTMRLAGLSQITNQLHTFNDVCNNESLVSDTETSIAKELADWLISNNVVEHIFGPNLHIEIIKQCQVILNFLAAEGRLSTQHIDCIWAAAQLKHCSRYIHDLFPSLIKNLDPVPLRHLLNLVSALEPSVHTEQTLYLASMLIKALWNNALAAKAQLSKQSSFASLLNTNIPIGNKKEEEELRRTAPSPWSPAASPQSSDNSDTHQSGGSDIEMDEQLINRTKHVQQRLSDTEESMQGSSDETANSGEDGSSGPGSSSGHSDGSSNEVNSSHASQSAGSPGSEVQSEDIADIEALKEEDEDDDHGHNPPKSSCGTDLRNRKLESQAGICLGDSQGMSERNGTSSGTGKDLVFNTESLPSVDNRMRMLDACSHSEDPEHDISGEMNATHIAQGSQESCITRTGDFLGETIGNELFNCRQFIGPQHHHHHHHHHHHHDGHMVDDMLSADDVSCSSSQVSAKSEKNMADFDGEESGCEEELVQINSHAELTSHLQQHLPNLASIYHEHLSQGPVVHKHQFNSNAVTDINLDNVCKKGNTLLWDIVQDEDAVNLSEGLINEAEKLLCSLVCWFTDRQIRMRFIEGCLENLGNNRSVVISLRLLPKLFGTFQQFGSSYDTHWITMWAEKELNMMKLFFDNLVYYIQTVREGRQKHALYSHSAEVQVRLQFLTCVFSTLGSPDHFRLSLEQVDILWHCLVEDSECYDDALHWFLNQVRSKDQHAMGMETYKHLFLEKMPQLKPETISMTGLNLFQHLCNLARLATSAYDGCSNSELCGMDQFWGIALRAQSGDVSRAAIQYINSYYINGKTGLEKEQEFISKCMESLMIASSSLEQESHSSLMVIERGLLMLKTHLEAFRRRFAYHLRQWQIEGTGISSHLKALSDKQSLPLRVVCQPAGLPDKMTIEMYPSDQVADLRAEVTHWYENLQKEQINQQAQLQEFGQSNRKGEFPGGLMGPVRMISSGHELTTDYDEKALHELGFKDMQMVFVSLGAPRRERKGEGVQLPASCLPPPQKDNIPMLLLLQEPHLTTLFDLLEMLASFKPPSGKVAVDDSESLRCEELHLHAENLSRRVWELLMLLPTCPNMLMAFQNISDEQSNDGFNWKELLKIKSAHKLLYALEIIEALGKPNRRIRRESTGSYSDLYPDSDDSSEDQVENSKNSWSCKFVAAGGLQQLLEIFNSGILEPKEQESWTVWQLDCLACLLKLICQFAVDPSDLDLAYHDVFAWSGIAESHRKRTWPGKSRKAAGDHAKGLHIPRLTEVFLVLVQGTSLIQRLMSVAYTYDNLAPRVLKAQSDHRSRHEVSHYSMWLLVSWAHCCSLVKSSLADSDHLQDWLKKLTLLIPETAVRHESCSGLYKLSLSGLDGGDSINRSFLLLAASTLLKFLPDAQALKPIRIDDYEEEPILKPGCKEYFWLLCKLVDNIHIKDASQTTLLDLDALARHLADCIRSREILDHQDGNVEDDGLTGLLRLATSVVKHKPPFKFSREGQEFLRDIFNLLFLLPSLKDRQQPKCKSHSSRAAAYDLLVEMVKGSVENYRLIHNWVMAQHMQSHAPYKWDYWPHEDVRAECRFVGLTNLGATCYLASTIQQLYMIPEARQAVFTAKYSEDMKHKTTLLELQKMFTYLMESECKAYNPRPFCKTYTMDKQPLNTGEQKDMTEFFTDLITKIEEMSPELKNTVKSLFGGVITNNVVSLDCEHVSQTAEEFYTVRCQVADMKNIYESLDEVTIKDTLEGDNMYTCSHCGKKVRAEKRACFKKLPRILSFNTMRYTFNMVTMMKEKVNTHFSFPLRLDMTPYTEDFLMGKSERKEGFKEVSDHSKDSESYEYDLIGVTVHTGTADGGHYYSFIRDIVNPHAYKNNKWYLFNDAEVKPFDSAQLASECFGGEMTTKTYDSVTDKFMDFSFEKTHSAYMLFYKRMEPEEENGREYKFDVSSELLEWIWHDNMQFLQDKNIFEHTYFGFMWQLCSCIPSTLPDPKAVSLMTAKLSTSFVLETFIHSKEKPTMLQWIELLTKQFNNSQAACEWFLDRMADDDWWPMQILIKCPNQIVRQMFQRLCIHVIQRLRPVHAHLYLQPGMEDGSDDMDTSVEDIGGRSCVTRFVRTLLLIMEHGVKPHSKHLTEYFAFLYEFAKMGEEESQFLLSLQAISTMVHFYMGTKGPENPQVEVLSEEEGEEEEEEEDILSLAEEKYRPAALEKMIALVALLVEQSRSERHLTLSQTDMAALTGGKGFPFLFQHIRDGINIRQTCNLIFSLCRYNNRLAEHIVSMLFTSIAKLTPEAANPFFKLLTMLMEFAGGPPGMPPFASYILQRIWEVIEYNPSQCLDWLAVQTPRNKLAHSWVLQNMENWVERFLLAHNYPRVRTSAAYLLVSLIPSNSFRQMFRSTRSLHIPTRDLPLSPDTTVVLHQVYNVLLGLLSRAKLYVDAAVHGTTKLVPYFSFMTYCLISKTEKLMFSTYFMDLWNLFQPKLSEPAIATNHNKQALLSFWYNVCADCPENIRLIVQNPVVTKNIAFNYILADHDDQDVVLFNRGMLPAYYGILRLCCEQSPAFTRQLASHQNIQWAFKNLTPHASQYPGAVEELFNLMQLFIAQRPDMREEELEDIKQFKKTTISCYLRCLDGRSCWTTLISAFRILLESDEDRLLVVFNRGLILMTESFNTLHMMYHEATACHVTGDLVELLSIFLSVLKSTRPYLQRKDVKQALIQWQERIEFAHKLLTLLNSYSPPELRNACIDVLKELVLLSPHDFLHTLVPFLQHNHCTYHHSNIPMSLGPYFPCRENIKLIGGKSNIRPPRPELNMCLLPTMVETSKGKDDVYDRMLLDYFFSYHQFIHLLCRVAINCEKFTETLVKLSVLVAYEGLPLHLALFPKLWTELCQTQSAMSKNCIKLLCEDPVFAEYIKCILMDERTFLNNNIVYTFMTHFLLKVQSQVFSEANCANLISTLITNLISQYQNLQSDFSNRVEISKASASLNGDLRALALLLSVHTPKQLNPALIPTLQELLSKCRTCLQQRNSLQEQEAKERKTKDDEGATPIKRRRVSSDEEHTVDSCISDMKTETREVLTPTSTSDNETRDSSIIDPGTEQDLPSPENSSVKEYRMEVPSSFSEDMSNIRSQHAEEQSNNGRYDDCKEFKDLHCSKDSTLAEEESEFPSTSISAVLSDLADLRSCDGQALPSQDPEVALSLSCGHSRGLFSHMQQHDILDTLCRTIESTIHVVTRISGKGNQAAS
Procedure, shortened: (§1)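 HEK293T lysate, 495 µg per sample in Tris/CHAPS/IGEPAL buffer with protease inhibitors, was treated in triplicate with fragment at 200 µM or vehicle for 3 h and then with Biotin-Ahx-Ub-VS at 0.5 µM final for 1 h. Labelled DUBs were NeutrAvidin-enriched, digested with LysC and trypsin, and run by diaPASEF LC-MS/MS. Spectronaut label-free quantities were global-median-normalised, and values are average log2 fragment/vehicle ratios by unpaired t-test on proteins with ≥2 unique peptides.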

USP36 = target: T1, USP36 (UniProt Q9P275)
T1 sequence (whole entry): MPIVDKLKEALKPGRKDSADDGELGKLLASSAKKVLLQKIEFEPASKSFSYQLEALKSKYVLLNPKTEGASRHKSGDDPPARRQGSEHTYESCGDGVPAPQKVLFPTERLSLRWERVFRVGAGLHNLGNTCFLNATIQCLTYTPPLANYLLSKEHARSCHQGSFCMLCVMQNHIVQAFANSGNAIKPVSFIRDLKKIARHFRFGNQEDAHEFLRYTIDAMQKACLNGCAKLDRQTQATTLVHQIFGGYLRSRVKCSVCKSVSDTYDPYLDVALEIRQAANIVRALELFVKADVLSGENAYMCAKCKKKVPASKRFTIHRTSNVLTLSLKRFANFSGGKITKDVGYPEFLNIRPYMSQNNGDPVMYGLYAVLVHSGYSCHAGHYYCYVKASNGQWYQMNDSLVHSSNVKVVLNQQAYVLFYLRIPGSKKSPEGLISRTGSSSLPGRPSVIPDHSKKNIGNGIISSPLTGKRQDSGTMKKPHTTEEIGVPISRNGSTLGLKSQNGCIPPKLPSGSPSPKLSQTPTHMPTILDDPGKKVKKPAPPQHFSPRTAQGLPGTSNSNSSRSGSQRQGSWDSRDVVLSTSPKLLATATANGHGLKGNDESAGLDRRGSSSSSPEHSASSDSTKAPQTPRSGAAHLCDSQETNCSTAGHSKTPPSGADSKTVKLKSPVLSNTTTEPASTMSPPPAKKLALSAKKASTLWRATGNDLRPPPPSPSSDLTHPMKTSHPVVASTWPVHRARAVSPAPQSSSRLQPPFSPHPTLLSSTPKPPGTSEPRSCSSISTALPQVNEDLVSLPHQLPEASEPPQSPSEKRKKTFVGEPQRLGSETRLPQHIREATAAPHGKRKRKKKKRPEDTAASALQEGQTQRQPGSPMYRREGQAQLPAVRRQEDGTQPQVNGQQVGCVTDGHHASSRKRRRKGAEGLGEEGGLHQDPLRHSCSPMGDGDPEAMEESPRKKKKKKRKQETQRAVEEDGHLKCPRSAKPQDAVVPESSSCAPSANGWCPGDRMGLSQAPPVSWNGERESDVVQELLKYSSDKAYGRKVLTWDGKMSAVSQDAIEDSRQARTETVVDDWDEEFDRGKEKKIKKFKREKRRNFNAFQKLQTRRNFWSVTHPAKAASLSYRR
Procedure, shortened: as §1

USP38 = target: T2, USP38 (UniProt Q8NB14)
T2 sequence (whole entry): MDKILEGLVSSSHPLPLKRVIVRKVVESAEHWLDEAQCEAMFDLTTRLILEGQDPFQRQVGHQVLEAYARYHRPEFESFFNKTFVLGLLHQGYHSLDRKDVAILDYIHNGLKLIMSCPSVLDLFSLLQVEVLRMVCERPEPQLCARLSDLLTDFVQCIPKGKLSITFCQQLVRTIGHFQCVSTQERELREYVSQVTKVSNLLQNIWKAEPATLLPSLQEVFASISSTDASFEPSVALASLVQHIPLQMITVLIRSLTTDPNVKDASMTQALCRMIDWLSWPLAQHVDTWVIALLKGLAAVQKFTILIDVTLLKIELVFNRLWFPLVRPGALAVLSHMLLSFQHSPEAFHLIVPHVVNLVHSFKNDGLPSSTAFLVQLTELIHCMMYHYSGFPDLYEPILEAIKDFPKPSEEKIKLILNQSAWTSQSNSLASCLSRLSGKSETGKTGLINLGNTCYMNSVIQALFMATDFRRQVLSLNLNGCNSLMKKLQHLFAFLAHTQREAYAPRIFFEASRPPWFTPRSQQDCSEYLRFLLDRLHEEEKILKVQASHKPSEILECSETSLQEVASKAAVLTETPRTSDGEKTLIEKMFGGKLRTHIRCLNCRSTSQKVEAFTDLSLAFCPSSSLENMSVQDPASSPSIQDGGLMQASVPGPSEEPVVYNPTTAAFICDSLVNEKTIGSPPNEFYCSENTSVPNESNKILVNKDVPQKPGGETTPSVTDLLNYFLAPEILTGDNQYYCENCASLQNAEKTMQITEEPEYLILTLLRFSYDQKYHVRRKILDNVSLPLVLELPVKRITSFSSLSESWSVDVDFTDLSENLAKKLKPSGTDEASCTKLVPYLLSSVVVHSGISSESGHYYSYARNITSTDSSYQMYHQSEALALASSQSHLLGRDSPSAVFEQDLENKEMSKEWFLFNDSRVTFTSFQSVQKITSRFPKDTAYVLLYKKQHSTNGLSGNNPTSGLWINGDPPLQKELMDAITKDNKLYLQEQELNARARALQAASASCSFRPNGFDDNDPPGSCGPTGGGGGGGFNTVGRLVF
Procedure, shortened: as §1

USP39 = target: T3, USP39 (UniProt Q53GS9)
T3 sequence (whole entry): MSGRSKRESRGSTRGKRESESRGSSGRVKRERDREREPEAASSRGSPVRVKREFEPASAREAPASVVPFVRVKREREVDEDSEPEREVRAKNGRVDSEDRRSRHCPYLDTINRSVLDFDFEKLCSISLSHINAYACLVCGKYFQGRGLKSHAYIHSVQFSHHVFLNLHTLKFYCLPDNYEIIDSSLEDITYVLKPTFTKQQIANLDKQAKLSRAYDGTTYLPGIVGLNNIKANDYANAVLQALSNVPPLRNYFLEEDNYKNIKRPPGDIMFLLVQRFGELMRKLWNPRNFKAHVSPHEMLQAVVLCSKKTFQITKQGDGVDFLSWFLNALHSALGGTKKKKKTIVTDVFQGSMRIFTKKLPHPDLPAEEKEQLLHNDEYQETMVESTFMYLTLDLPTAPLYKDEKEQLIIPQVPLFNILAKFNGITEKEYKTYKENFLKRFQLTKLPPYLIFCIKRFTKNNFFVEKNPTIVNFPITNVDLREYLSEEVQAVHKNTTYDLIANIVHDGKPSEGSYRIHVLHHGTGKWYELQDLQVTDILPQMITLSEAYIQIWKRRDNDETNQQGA
Procedure, shortened: as §1

USP4 = target: T4, USP4 (UniProt Q13107)
T4 sequence (whole entry): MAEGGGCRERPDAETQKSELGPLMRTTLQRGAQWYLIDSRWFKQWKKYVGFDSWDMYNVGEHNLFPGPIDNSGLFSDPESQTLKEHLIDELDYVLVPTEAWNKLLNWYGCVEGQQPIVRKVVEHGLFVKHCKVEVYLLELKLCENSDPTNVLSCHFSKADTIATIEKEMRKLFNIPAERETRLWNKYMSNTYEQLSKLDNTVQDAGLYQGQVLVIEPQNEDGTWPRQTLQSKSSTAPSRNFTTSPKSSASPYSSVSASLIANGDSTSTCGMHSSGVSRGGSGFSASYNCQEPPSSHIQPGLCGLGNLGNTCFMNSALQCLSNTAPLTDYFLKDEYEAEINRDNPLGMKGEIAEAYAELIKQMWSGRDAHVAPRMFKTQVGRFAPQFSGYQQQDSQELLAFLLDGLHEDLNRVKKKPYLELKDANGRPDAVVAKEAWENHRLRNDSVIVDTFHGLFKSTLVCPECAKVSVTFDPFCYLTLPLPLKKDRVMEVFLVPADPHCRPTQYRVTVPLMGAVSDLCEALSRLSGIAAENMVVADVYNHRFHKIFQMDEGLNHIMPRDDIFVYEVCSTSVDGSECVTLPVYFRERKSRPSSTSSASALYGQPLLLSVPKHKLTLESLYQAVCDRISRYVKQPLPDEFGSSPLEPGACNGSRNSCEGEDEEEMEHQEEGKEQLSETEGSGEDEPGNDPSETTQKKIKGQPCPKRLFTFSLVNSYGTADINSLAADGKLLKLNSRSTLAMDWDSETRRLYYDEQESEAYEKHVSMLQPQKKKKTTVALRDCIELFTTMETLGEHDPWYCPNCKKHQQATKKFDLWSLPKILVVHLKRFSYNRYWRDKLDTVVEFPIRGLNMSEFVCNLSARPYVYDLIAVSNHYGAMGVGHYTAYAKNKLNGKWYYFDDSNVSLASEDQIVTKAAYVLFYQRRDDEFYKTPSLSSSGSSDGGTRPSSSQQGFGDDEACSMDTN
Procedure, shortened: as §1

Measured: log2 ratio of Biotin-Ahx-Ub-VS probe labelling

O=C(CCl)Nc1cccc2ncccc12
inactive: USP34 -0.104 | USP36 0.45 | USP38 0.13 | USP39 0.472 | USP4 0.0333
